This is a sample that favours compounds with a hit; in the whole collection about 2.4% have one here.
m5-HT2A agonist = activates the mouse 5-HT2A serotonin receptor. P35363. CHO-K1 mHTR2A beta-arrestin complementation, luminescence; percent of 30 µM serotonin response. activation, % at 7.6 µM. hit rate 0.66% among 360,000. AID 624169;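 active = activation above a run cutoff, the mean activation of all tested compounds plus 3 SD, cut at about 14% in these data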
TMEM16A act = mouse TMEM16A channel activation, primary screen; B-score at 10 µM; HEK293 TMEM16A/YFP-H148Q/I152L, iodide quench fluorescence; stronger effect = lower value; AID 623877; hit rate 0.3% among 340,000; Q8BHY3;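 active = fluorescence-ratio B-score plate-corrected deviation score at least 3 library SD below zero, with starting fluorescence score within 5 deviations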;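 also: channel opened by trigger with iodide after compound preincubation; score built on the fluorescence ratio of max minus min over baseline; more negative score means more quench and so TMEM16A activation or potentiation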
Target sequence (Q8BHY3 whole entry, looked up): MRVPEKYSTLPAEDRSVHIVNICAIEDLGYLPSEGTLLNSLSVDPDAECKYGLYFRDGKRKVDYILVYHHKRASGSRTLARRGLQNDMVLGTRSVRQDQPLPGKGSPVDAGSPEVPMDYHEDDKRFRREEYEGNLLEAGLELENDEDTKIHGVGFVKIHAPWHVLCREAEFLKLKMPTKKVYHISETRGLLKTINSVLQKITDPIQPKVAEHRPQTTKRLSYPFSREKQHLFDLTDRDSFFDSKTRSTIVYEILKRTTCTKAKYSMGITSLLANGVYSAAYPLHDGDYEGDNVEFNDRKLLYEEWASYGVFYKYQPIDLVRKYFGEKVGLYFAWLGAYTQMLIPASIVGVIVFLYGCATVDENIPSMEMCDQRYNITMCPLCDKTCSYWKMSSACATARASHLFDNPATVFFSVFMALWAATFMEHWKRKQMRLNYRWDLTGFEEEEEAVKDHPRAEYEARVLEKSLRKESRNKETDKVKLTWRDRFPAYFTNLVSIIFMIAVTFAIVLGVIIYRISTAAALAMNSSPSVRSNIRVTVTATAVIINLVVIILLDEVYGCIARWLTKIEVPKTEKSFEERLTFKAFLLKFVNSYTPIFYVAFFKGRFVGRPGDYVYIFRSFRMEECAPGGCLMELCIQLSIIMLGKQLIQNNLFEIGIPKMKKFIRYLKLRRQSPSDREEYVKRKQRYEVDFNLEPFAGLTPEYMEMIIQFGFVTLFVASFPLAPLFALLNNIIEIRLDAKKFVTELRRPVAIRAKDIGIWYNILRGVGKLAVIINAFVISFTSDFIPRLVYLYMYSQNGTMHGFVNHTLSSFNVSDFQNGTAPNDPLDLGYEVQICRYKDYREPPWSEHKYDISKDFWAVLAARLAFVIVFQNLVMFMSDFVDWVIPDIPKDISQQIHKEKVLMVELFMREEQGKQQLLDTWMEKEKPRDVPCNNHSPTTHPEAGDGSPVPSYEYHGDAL
TLR4 MyD88 comp = inhibitors of human TLR4-MyD88 binding; O00206+Q99836; HeLa CL3-4 TLR4/MyD88 BLA complementation, FRET ratio; inhibition, % at 8.4 µM; hit rate 0.18% among 200,000; AID 861; in the data active = inhibition above about 25%
NOD2-RIPK2 inh = inhibitors of human NOD2-RIPK2 interaction; O43353; inhibition, % at 4.98 µM; hit rate 0.38% among 360,000; CHO BLA complementation NOD2-RIPK2, CCF4 ratio; in the data active = inhibition above about 21%
TLR9-MyD88 inh = blocks human TLR9 binding to MyD88; hit rate 0.21% among 340,000; Q9NR96+Q99836; AID 504734; inhibition, % at 4.98 µM; CHO BLA complementation TLR9-MyD88, CCF4 FRET ratio;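 active = inhibition above the mean over all tested compounds plus 3 SD, cut at about 21% in these data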
TMEM16A inh = mouse TMEM16A channel inhibition, primary screen; AID 588511; normalized B-score (activity score, 25-100; higher = stronger inhibition) at 10 µM; hit rate 1.2% among 310,000; HEK293 TMEM16A/YFP iodide influx fluorescence, ionomycin;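 active = ratio plate-corrected score three or more library SD toward inhibition, starting fluorescence score within five deviations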;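 also: score derived from kinetic fluorescence span divided by baseline fluorescence per well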
TLR4 MyD88 cnf = TLR4-MyD88 interaction inhibition confirmed; inhibition, % at 8.4 µM; AID 941; hit rate 50% among 350; HeLa CL3-4 BLA complementation, CCF4 FRET ratio; shares compounds with TLR4 MyD88 comp;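 active = mean inhibition across three repeat runs above about 25% carried over from the earlier screen, limit read from the data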
BLA inh HeLa = inhibits beta-lactamase activity, counter-screen to TLR4-MyD88 binding inhibitors. HeLa BLA reporter, CCF4 FRET ratio. shares compounds with TLR4 MyD88 comp. AID 1237. hit rate 63% among 350. inhibition, % at 8.4 µM;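 active = mean inhibition over three repeats above about 26% taken from the earlier screen, limit read from the data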;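 also: HeLa cells stably expressing beta-lactamase reporter as counterscreen for TLR4-MyD88 inhibitors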
TLR9-MyD88 conf = TLR9-MyD88 interaction inhibition, confirmation; shares compounds with TLR9-MyD88 inh; CHO TLR9/MyD88 BLA complementation, CCF4 FRET ratio; inhibition, % at 4.98 µM; hit rate 51% among 680; AID 540250;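 active = mean inhibition across three repeats above about 21% taken from the earlier screen, limit read from the data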;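 also: blue over green emission ratio reports constitutive TLR9 MyD88 association via BLA complementation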
BLA counter-1 = counter-screen for TLR9-MyD88 inhibitors: non-selective beta-lactamase inhibitors | AID 540251 | CHO-BLA cells, CCF4 FRET ratio, BLA reporter | inhibition, % at 4.98 µM | shares compounds with TLR9-MyD88 inh | hit rate 7% among 680;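 active = mean inhibition above a 50% cutoff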;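 also: counterscreen of TLR9-MyD88 hits on CMV-driven BLA in CHO-K1 cells; higher means less blue over green ratio so more BLA blockade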
TLR9 CHO cytotox = CHO cell toxicity counter-screen for TLR9-MyD88 inhibitors | shares compounds with TLR9-MyD88 inh | TLR9-MyD88 CHO cells cytotoxicity, luminescence | inhibition, % at 4.98 µM | hit rate 39% among 680; in the data active = inhibition above about 11%
NOD2-RIPK2 conf = confirmation of human NOD2-RIPK2 interaction inhibitors | shares compounds with NOD2-RIPK2 inh | CHO cells, NOD2-RIPK2 BLA complementation, CCF4 FRET | inhibition, % at 4.98 µM | hit rate 70% among 1,200;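 active = mean inhibition across replicates above a set limit taken from the earlier primary screen, cut at about 21% in these data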
BLA counter-2 = hits BLA reporter in NOD2-RIPK2 inhibitor counterscreen. hit rate 57% among 1,200. inhibition, % at 4.98 µM. CHO BLA reporter, CCF4 FRET ratio. shares compounds with NOD2-RIPK2 inh;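 active = mean inhibition above the low-control mean inhibition plus three low-control SD, cut at about 11% in these data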
Hits are given with their value; 0 = inactive; - = not tested or not shown.

SMILES	m5-HT2A agonist	TMEM16A act	TLR4 MyD88 comp	NOD2-RIPK2 inh	TLR9-MyD88 inh	TMEM16A inh	TLR4 MyD88 cnf	BLA inh HeLa	TLR9-MyD88 conf	BLA counter-1	TLR9 CHO cytotox	NOD2-RIPK2 conf	BLA counter-2
CC(C)c1ccc(NC(=O)C2CC(=O)N(C3CCCC3)C2)cc1 (configuration not stated)	0	0	-	0	0	0	-	-	-	-	-	-	-
COCCN(CC(=O)NC1CCCCC1)C(=O)/C=C/C(=O)c1ccc(OC)cc1O	0	0	31.1	49.8	0	-	26.9	0	-	-	-	90.9	12.0
Cn1c(-c2c(N)n(CCCc3ccccc3)c3nc4ccccc4nc23)nc2ccccc21	0	0	47.5	58.2	31.8	-	54.4	85.9	61.7	63.1	0	78.7	79.7
Cn1c(-c2c(N)n(CCc3ccccc3)c3nc4ccccc4nc23)nc2ccccc21	0	0	69.3	69.5	61.5	0	50.9	84.4	55.0	56.0	0	72.8	75.4
Nc1ccc2c(C(F)(F)F)cc(=O)oc2c1	0	0	49.0	50.6	55.4	0	40.5	66.0	36.2	0	0	63.7	67.8
O=C(CCC(=O)Nc1cccc([N+](=O)[O-])c1)NCc1ccccc1	0	0	-	0	0	0	-	-	-	-	-	-	-
C=CCN1C(=O)c2cccc3c(N4CCCCC4)ccc(c23)C1=O	0	0	50.7	22.4	0	0	36.3	60.7	-	-	-	61.0	63.7
O=C(OCCN1C(=O)c2cccc3c(N4CCOCC4)ccc(c23)C1=O)c1ccccc1Cl	0	0	41.1	53.5	39.9	0	46.2	64.7	-	-	-	54.0	59.7
O=C1c2cccc3c(N4CCCCC4)ccc(c23)C(=O)N1c1cccc(O)c1	0	0	50.4	53.8	42.0	0	35.0	55.1	34.6	0	10.6	61.2	67.9
NS(=O)(=O)c1ccc(CCNC(=O)C(=O)NCC2OCCN2S(=O)(=O)c2cc(F)ccc2F)cc1 (configuration not stated)	0	0	-	0	0	0	-	-	-	-	-	-	-
Cn1c(-c2c(N)n(C3CCCC3)c3nc4ccccc4nc23)nc2ccccc21	0	0	68.1	28.7	39.6	0	68.6	95.8	-	-	-	78.4	83.1
CCN1/C(=C/C=C/c2oc3ccc(-c4ccccc4)cc3[n+]2CC)Oc2ccc(-c3ccccc3)cc21	0	0	39.7	47.1	25.3	0	35.1	57.5	25.2	0	69.0	66.5	56.6
Cc1noc(C)c1S(=O)(=O)N1CCC(C(N)=O)CC1	0	0	-	0	0	0	-	-	-	-	-	-	-
COc1ccc(C(=O)Nc2ccc(NC(=O)c3cccc(OC)c3)cn2)cc1	0	0	-	0	0	0	-	-	-	-	-	-	-
O=C(c1cc(COc2c(F)cccc2F)on1)N1C[C@H]2CC[C@H]1C2	0	0	-	0	0	0	-	-	-	-	-	-	-
CCOc1ccccc1OCC(=O)OCc1csc(CC(=O)Nc2ccccc2C)n1	0	0	-	0	0	0	-	-	-	-	-	-	-
COc1c(F)c(F)c(C(=O)Nc2ccc3oc(-c4ccncc4)nc3c2)c(F)c1F	0	0	0	0	0	0	-	-	-	-	-	-	-
COc1ccc(C(=O)c2sc3nc(C)cc(-c4cccs4)c3c2N)cc1	0	0	34.5	63.8	56.4	-	0	0	45.3	0	0	36.5	71.3
Cc1ccc(C(=O)OCn2ncc(Cl)c(Cl)c2=O)cc1	0	0	54.5	66.2	29.7	0	62.4	0	27.1	0	98.4	85.0	0
Cc1cc(C(=O)CSc2nnc(-c3ccccc3)o2)c(C)n1CC1COc2ccccc2O1 (configuration not stated)	0	0	0	0	0	0	-	-	-	-	-	-	-
COc1cc2[nH]c(=S)nc(NCc3ccc(Cl)cc3)c2cc1OC	0	0	-	0	0	0	-	-	-	-	-	-	-
CCCN(CCC)CC(O)Cn1cc(/C=C/C(=O)c2cccs2)c2ccccc21 (configuration not stated)	0	0	39.0	38.7	39.7	0	32.2	62.5	20.8	0	0	45.6	44.0
CCCCNC(=S)NC(=O)c1ccc([N+](=O)[O-])cc1	0	0	0	0	0	0	-	-	-	-	-	-	-
CCOC(=O)c1ccc(NC(=O)Cn2ncc(Cl)c(Cl)c2=O)cc1	0	0	27.4	51.8	26.7	0	37.4	0	24.4	0	98.9	65.5	14.4
O=S(=O)(c1ccc(Br)c2nsnc12)N1CCOCC1	0	0	56.5	56.1	27.5	0	54.2	75.8	0	0	13.6	54.1	20.1
SMILES	m5-HT2A agonist	TMEM16A act	TLR4 MyD88 comp	NOD2-RIPK2 inh	TLR9-MyD88 inh	TMEM16A inh	TLR4 MyD88 cnf	BLA inh HeLa	TLR9-MyD88 conf	BLA counter-1	TLR9 CHO cytotox	NOD2-RIPK2 conf	BLA counter-2
COc1ccc(-c2ccc3c(N)c(C(=O)c4cccc(OC)c4)sc3n2)cc1	0	0	31.4	25.3	0	0	28.1	57.0	-	-	-	45.1	56.4
COc1ccc(C(C)(O)c2nc(-c3ccccc3OC)cs2)cc1 (configuration not stated)	0	-	-	0	-	-	-	-	-	-	-	-	-
CCC1CCCCN1CCN1C(=O)C2C(C(=O)Nc3ccc(OC)cc3)C3C=CC2(O3)C1C(=O)NC1CCCCC1 (configuration not stated)	0	0	-	0	0	0	-	-	-	-	-	-	-
COc1ccc(NC(=O)C(c2ccncc2)n2c(=O)c(-c3ccco3)nc3ccccc32)cc1 (configuration not stated)	0	-	-	0	-	-	-	-	-	-	-	-	-
OCCN(Cc1ccccc1)Cc1ccccc1F	0	0	0	0	0	0	-	-	-	-	-	-	-
CCCCCCn1c(=O)[nH]c2nc3cc(N)c(C)cc3nc2c1=O	0	0	28.0	41.7	32.0	-	0	43.2	0	0	0	45.2	49.2
CC(=O)Nc1nc2n(n1)C(c1ccc(F)cc1)C=C(c1ccccc1)N2 (configuration not stated)	0	0	34.2	40.7	40.7	0	36.1	56.4	0	0	0	0	0
CCOc1cc(N2CCOCC2)c(OCC)cc1NC(=O)COC(=O)c1c(CC)noc1C	0	0	-	0	0	-	-	-	-	-	-	-	-

From PubChem BioAssay
